According to the supplement of paper PMC6555819:

These sequences were tested on VDR:RXRa (NR concentration 270 nM, RXRa partner concentration 90 nM) (assay: PBM binding z-score (relative to random genomic background probes); higher = stronger binding; sequences stand for … in GC…GCGATTGACAGCGTAGAATGAAGG).
Procedure: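 Protein-binding microarray (Agilent 4x180K custom design, double-stranded 60-nt probes: 5' GC cap, 34-nt variable region, 24-nt constant primer region; full probe sequence given). Purified or IVT nuclear receptor:RXRα heterodimers (3:1 NR:RXRα, mostly 270:90 nM) or homodimers were incubated for 1 h in PBS with 2% milk and no ligand, then detected with Alexa488 antibodies. Fluorescence from o1-orientation probes (~5 replicates averaged) was converted to z-scores against 500 random hg19 background probes. Variable regions are seed direct-repeat (DR0–DR5) sites, all their single-nucleotide variants and half-site ablations.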

Sequence | PBM binding z-score
CCTACTGGGCCATCAGGTCGTTGATATCAACGTT | 0.18
ATATGTAGGTTATCAGGTCATTCAGTTTGCGCAT | 4.71
GATACAGGGTCAGCTAGAGGCCAGACTATGGAAA | 3.23
CCTAACAGGCCAGGGTCACTCAAGCATTTCGCTT | 2.86
CCTCGGAGAACAGAAGGTCAGAGCTGTCCGCTTT | 1.03
ATCTCTAGGTAAGACTCAGTTCAATGAAGAACGC | 1.07
GTTCCAAGGTGAATAGGTCGTTGATGAGTAGGCG | 1.08
CTCGAAAGGTCGTGCTCATGTGAGTATACCAAAC | 3.36
AGAATGAGGTTATTAAGATAAGGGAATTGCGGTC | 1.3
CGAACTAGGTCATCCAGGAGAGTGAATACATTGA | 2.35
TAGCCTAGGTCATGCGGGCCCGTATAGTGTCGGC | 1.97
GCAGCTAGGTCAGGTTGGTCAGCTAACGGGTACG | 0.358
CCTGCTAGGTCAATGGTCACCTAAAGCAGCTCGC | 1.45
CAAACTAGTTCACGAAAGGTCAAAGTCGAATGAC | 6.33
CGTGAAAGTTCAACTAAGGTAACGTAAAGCACGC | 4.46
TCTTGTAGATCAACAGGAGGTGAAGAAAGATCGA | 0.032
GGAACGAGGCCAAGTTGATAGCAGAGTTTGATGG | -0.548
CGTCCAAGGTCATAGGAGGTCAGGGAAGACAGAT | 6.49
ATCTCTAGGTAAAAGTTCATTGAATCCCGAGGAT | 2.82
TAGCCTAGGTCATTCGGGCCAGTATAGTGTCGGC | 3.94

Sequence | PBM binding z-score
ATCTCTAGGTAACATGTTCAGTGAAAGAGAGGAC | 0.0615
CGAACTAGGTCATCCAGGACAGTGAGTACATTGA | 5.02
CGTCAAAGTTCAAGGTAACATAACAGAAAGCAGC | 3.63
CGAACTAGGTCTAGGACAGTGAATCTCCGCACGC | -0.692
TCTATTAGTTGAAGGGCACCCGACGAGTCCGTTT | 1.02
ATCTCTAGGTGAAGTTCAGTGAAAGATCGATAGA | 0.563
ACTCGGAGGACAAAGGTCCGAGCTACGCCAGTGA | -0.323
ACTATTAGTTGAGACGAGGGCAACCAATAGGTTG | 0.987
CATACAGGGTCAGCTATGCCAGAGTAGGGACGGC | 2.78
ACTAGCAGGGCAAGTTTGGGTCACTCAAACAAAG | 1.32
CAAACTAGGTCAAGATCAAAGTCGGTTTGTGCCA | 1.52
CGTCAAAGTTCAAGGTAACTTAACAGAAAGCAGC | 3.73
TAGCCTTGGTCATTCAGGGGCCAGTATAGAAAGC | -0.0829
CAGCTTAGGTCAGGGCCAGTATAGGAGGAACGTT | 0.513
CGTCCAAGGTCATAGGTCAGTGAAGAGATGACGG | 5.32
TTACCCAGGTGAAGGTCGTTGATCCCTCTGTAGA | 1.05
CGTCCAATGTCAATGCTAGGTCAGTGAAAGCATT | 0.803
ATCTCTAGGTAACCAAGTTCAGTTAATGCCGAAC | 4.33
CATACAGGCTCAGCTAGGCCAGAGTAGGGACGGC | -0.721
GCGACTGGGGCAAAGCAGGTTGCCATAAGGTTGG | -0.612
